Assay in all cases: PBM binding z-score (relative to random genomic background probes); higher = stronger binding; sequences stand for … in GC…GCGATTGACAGCGTAGAATGAAGG
The test system of assay [1] is PPARg:RXRa DBDmut IVT, anti-RXR (DBD mutation: RXRa K156A/R161A, NR concentration 270 nM, RXRa partner concentration 90 nM). An outline of the steps:
(§1)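 Regression normalization was applied to scanned fluorescence from custom Agilent 4×180K protein-binding microarrays. Before scanning, arrays were incubated 1 h with ligand-free nuclear receptor dimers, and binding was detected with antibodies against each partner (one per run). Binding z-scores use the random background probes as reference.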

Assay [2] deals with PPARg:RXRa IVT, anti-PPARg (NR concentration 270 nM, RXRa partner concentration 90 nM). An outline of the steps: as §1
Assay [3] concerns PPARg DBDmut:RXRa IVT, anti-PPARg (DBD mutation: PPARg1 K132A/R137A, NR concentration 270 nM, RXRa partner concentration 90 nM). An outline of the steps: as §1
Assay [4] concerns PPARg DBDmut IVT, anti-PPARg (DBD mutation: PPARg1 K132A/R137A, NR concentration 270 nM). Put shortly: as §1
In assay [5] the test system is PPARg homodimer (NR concentration 180 nM). An outline of the steps:
as §1

The subject of assay [6] is PXR:RXRa (NR concentration 270 nM, RXRa partner concentration 90 nM). Put shortly:
as §1

The subject of assay [7] is PXR homodimer (NR concentration 270 nM). An outline of the steps: as §1
For assay [8], the system named is RARa:RXR (NR concentration 270 nM, RXRa partner concentration 90 nM). An outline of the steps:
as §1

Assay [9] relates to RARa homodimer (NR concentration 270 nM). An outline of the steps: as §1
Assay [10] deals with RARb:RXRa (NR concentration 270 nM, RXRa partner concentration 90 nM). An outline of the steps:
as §1

Assay [11] concerns RARb homodimer (NR concentration 270 nM). Put shortly: as §1
In assay [12] the test system is RARg:RXRa (NR concentration 270 nM, RXRa partner concentration 90 nM). Put shortly: as §1
For assay [13], the system named is RARg homodimer (NR concentration 270 nM). An outline of the steps: as §1
In assay [14] the test system is RXRa DBDmut IVT, anti-RXR (DBD mutation: RXRa K156A/R161A, NR concentration 90 nM). Put shortly: as §1
Assay [15] concerns RXRa homodimer (NR concentration 180 nM). Put shortly:
as §1

Assay [16] has as its system THRa:RXRa (NR concentration 90 nM, RXRa partner concentration 90 nM). Put shortly:
as §1

Assay [17] has as its system THRa homodimer (NR concentration 90 nM). An outline of the steps:
as §1

The test system of assay [18] is VDR homodimer (NR concentration 270 nM). An outline of the steps:
as §1

As to ATCGAAACGTCGAAGGTGAGTATACCCACCCGAA, the PBM binding z-score in assay [1] is -0.927; in assay [2] it was -0.0186; in [3], 0.59; in assay [4], 0.626; in [5], -0.242; in assay [6], -0.502. The PBM binding z-score in [7] was -0.249; in assay [8] it was -0.42; in [9] it was 0.0263; in [10] it was 0.237; in [11], -0.0717; in assay [12], 0.382. In addition, the PBM binding z-score is 0.461 in assay [13]; -1.07 in [14]; 0.361 in assay [15]; 0.0237 in [16]; -0.567 in assay [17]; -0.497 in [18].
In the case of CGAACTAGGTCATCCAGGACAGTGTATACATTGA, the PBM binding z-score turned out to be 8.32 in assay [1]; 8.01 in assay [2]; 2.41 in assay [3]; 1.17 in assay [4]; 1.54 in assay [5]; 2.03 in [6]. For the same sequence, the PBM binding z-score came to 1.29 in [7]; 2.33 in assay [8]; 0.356 in assay [9]; 4.02 in assay [10]; 3.16 in [11]; 3.92 in assay [12]. The PBM binding z-score in [13] was found to be 4.85; in [14] it was 2.47; in [15], 3.21; in assay [16], 3.62; in [17] it was 2.17; in assay [18], 2.4.
Consider GCAGACAGGTGAAACGTAGGTAACTCAGGGTGGC, for which the PBM binding z-score in assay [1] is 1.69; in assay [2], 0.679; in [3], -0.482; in assay [4] it was -0.518; in assay [5] it was -0.211; in assay [6] it was -0.374. In addition, the PBM binding z-score was -0.933 in [7]; 0.315 in assay [8]; -0.166 in assay [9]; 0.76 in [10]; 0.622 in assay [11]; 0.956 in assay [12]. The PBM binding z-score was 0.393 in assay [13]; -0.48 in [14]; 0.858 in assay [15]; 1.2 in assay [16]; -0.606 in assay [17]; -0.684 in assay [18].
Consider CCTATTAGTTGACCATAAGGGCACCCGAAGCTCG, for which the PBM binding z-score is -0.198 in assay [1]; 0.504 in [2]; 0.132 in assay [3]; 0.825 in assay [4]; 1.88 in assay [5]; 0.521 in [6]. Besides, the PBM binding z-score in assay [7] worked out at 0.781; in assay [8] it was 0.981; in [9] it was 1.56; in assay [10] it was 1.2; in assay [11], 1.86; in assay [12] it was 1.16. The PBM binding z-score came to 1.04 in assay [13]; 0.326 in assay [14]; 0.908 in assay [15]; 2.02 in assay [16]; 1.61 in assay [17]; 1.39 in assay [18].
For ATCGAAAGGTCGAAGGTGAGTATGCCCACCCGAA, the PBM binding z-score in [1] came out at 0.0846; in assay [2], 2.48; in assay [3], 0.798; in [4], 0.662; in assay [5], 1.31; in [6], 3.12. The PBM binding z-score in [7] was -0.415; in [8], 4.46; in assay [9], -0.229; in assay [10], 3.83; in assay [11], 2.54; in [12] it was 4.34. Also, the PBM binding z-score was 3.76 in assay [13]; 1.32 in assay [14]; 5.13 in [15]; 2.04 in assay [16]; -0.289 in assay [17]; 0.413 in assay [18].
Take TCCATTAGTTGATTAGGGCAACCGAAACAGCGGA: the PBM binding z-score in assay [1] worked out at 2.08; in assay [2], 1.28; in assay [3], 0.323; in assay [4] it was 0.941; in assay [5], 0.749; in assay [6], 0.562. Moreover, the PBM binding z-score in assay [7] came out at 0.0879; in assay [8], 0.689; in assay [9], 0.398; in [10], 1; in assay [11], 0.875; in assay [12], 0.57. In addition, the PBM binding z-score worked out at 0.556 in assay [13]; 1.09 in [14]; 0.491 in [15]; 0.718 in assay [16]; 0.498 in assay [17]; 0.246 in [18].
On to TCGAGCAGGCCAGAGGGTCACTCAAGAGGTACGG, for which the PBM binding z-score in assay [1] was -0.0196; in assay [2] it was 0.342; in [3], -0.384; in [4], -1.69; in assay [5], 0.386; in [6], 1.76. Besides, the PBM binding z-score in assay [7] was -0.594; in assay [8], 2.13; in [9], -0.84; in assay [10] it was 2.19; in [11] it was 2.68; in assay [12], 2.77. In addition, the PBM binding z-score in [13] is 2.03; in assay [14] it was -0.586; in assay [15] it was 2.65; in [16], 1.51; in assay [17], -0.421; in [18], 0.462.
In the case of TCTGCTAGGTCAAGGATGGTCAGCTAATCTGCTA, the PBM binding z-score in [1] was 4.19; in [2], 4.08; in [3] it was -0.492; in assay [4], 0.24; in assay [5], 0.578; in assay [6], 1.23. The PBM binding z-score in assay [7] was -0.697; in [8], 2.26; in assay [9], -0.712; in assay [10], 3.97; in assay [11], 3.49; in assay [12], 3.97. Moreover, the PBM binding z-score in assay [13] is 4.85; in assay [14] it was 0.94; in assay [15], 2.6; in assay [16], 2.88; in assay [17], 0.621; in assay [18] it was -0.0676.

The values are drawn from the supplement of paper PMC6555819.
